Consider 13 molecules from ChEMBL document CHEMBL5606458, “ASAP - ZIKV NS2B-NS3 protease fluorescence single point” (2024).

This assay concerns the target Nonstructural protein 3 (Zika virus) (UniProt A0A024AXB9).

Screen size: about 2,700 compounds; about 160 (5.9%) showed an effect of 50% or more. For the sample, strong results were picked, then their nearest neighbours and some compounds at random.

Chain of Nonstructural protein 3 (Zika virus) (A0A024AXB9 as listed by the source): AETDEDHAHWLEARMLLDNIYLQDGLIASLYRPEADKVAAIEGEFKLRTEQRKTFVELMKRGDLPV

For the molecule `N[C@H]1CC[C@@H](NC(=O)[C@@H](NC(=O)OCc2ccccc2)c2ccc(OCc3ccccc3)cc2)C1`, the inhibition (usually the percentage by which the read-out fell short of the control) (PRVABC59, Concentration 49.5 uM, Number of replicates 2.0, Standard deviation 1.7270227515739174 %) worked out at 10.7%; the inhibition (PRVABC59, Concentration 99.01 uM, Number of replicates 2.0, Standard deviation 1.537724733346876 %) came to 44.6%; the inhibition (PRVABC59, Concentration 198.0 uM, Number of replicates 2.0, Standard deviation 0.3345151533587208 %) was determined as 79.2%.
With `O=C(N[C@@H](C(=O)NC1CCNCC1)c1ccc(OCc2ccccc2)cc1)OCc1ccccc1`, the inhibition by setting is: (PRVABC59, Concentration 49.5 uM, Number of replicates 2.0, Standard deviation 1.3674946237357393 %) 8.84%; (PRVABC59, Concentration 99.01 uM, Number of replicates 2.0, Standard deviation 2.2060968748779715 %) 27.2%; (PRVABC59, Concentration 198.0 uM, Number of replicates 2.0, Standard deviation 0.9505739521685185 %) 59.8%.
`N[C@@H]1CC[C@H](NC(=O)[C@@H](NC(=O)OCc2ccccc2)c2ccc(OCc3ccccc3)cc2)C1` registered an inhibition (PRVABC59, Concentration 49.5 uM, Number of replicates 2.0, Standard deviation 0.3008027321718269 %) of 7.24%; an inhibition (PRVABC59, Concentration 99.01 uM, Number of replicates 2.0, Standard deviation 0.0103741938798655 %) of 43%; an inhibition (PRVABC59, Concentration 198.0 uM, Number of replicates 2.0, Standard deviation 1.7866649254890776 %) of 79.8%.
`CC(C)(C)OC(=O)Cn1ccnc(N2CC[C@@H](CO)C2)c1=O`: the inhibition runs as follows: (PRVABC59, Concentration 49.5 uM, Number of replicates 2.0, Standard deviation 1.325865675699347 %) 11.6%; (PRVABC59, Concentration 99.01 uM, Number of replicates 2.0, Standard deviation 1.7656333109073532 %) 22.2%; (PRVABC59, Concentration 198.0 uM, Number of replicates 2.0, Standard deviation 1.622873505631253 %) 37.1%.
Consider `O=C(O)c1cc(Cl)ccc1NS(=O)(=O)c1ccc(Br)cc1`, for which the inhibition is, setting by setting: (PRVABC59, Concentration 49.5 uM, Number of replicates 2.0, Standard deviation 0.7950601733582335 %) 7.77%; (PRVABC59, Concentration 99.01 uM, Number of replicates 2.0, Standard deviation 0.4216229111618842 %) 14.7%; (PRVABC59, Concentration 198.0 uM, Number of replicates 2.0, Standard deviation 0.3312742292956271 %) 24.5%.
On to `CCn1ccnc(N2CC[C@H](c3ccc(C#N)cc3)C2)c1=O`, for which the inhibition runs as follows: (PRVABC59, Concentration 49.5 uM, Number of replicates 2.0, Standard deviation 3.318813799365356 %) 8.78%; (PRVABC59, Concentration 99.01 uM, Number of replicates 2.0, Standard deviation 2.601162551030959 %) 17.7%; (PRVABC59, Concentration 198.0 uM, Number of replicates 2.0, Standard deviation 2.251403725502818 %) 31.6%.
As to `CCn1ccnc(N2CC[C@H](C3CCOCC3)C2)c1=O`, the inhibition turned out to be 7.04% (PRVABC59, Concentration 50.0 uM, Number of replicates 2.0, Standard deviation 1.8994947363510455 %); 14.4% (PRVABC59, Concentration 100.0 uM, Number of replicates 2.0, Standard deviation 0.728011618047951 %); 27.3% (PRVABC59, Concentration 200.0 uM, Number of replicates 2.0, Standard deviation 0.3716947428915149 %).
On to `N[C@H]1C[C@H](CNC(=O)[C@@H](NC(=O)OCc2ccccc2)c2ccc(OCc3ccccc3)cc2)C1`, for which the inhibition is, setting by setting: (PRVABC59, Concentration 49.5 uM, Number of replicates 2.0, Standard deviation 3.7963377615811797 %) 3.96%; (PRVABC59, Concentration 99.01 uM, Number of replicates 2.0, Standard deviation 2.5827561793492815 %) 42.9%; (PRVABC59, Concentration 198.0 uM, Number of replicates 2.0, Standard deviation 1.1643103990361166 %) 82.5%.
Under “PRVABC59, Concentration 50.0 uM, Number of replicates 1.0”, `O=Cc1ccc(N2CCC(C(=O)N3C[C@@H]4C[C@H](C3)c3cccc(=O)n3C4)CC2)cc1` displayed an inhibition of 21.2%.
Take `CC(C)Oc1cc(COc2cccnc2F)nc(N2CCNCC2)n1`: the inhibition was found to be 4.13% (PRVABC59, Concentration 49.5 uM, Number of replicates 2.0, Standard deviation 2.4105168451759336 %); 16.6% (PRVABC59, Concentration 99.01 uM, Number of replicates 2.0, Standard deviation 2.7698794201931607 %); 38.4% (PRVABC59, Concentration 198.0 uM, Number of replicates 2.0, Standard deviation 3.834837221821941 %).
For the molecule `COc1cc(COc2cncc3ccccc23)nc(N2CCNCC2)n1`, the inhibition was found to be 18.2% (PRVABC59, Concentration 49.5 uM, Number of replicates 2.0, Standard deviation 3.6633197788698872 %); 33.6% (PRVABC59, Concentration 99.01 uM, Number of replicates 2.0, Standard deviation 8.620902514901289 %); 48.9% (PRVABC59, Concentration 198.0 uM, Number of replicates 2.0, Standard deviation 2.631600667850739 %).
In the case of `COc1cc(C(=O)Nc2cnc3ccccc3c2)nc(N2CCNCC2)n1`, the inhibition by setting is: (PRVABC59, Concentration 49.5 uM, Number of replicates 2.0, Standard deviation 31.670721297793175 %) 46.6%; (PRVABC59, Concentration 99.01 uM, Number of replicates 2.0, Standard deviation 1.978331259427643 %) 52.6%; (PRVABC59, Concentration 198.0 uM, Number of replicates 2.0, Standard deviation 3.25586764970173 %) 44.4%.
On to `COC(=O)c1cncc(OCc2cc(OC)nc(N3CCNCC3)n2)c1`, for which the inhibition was 8.58% (PRVABC59, Concentration 49.5 uM, Number of replicates 2.0, Standard deviation 0.44537620063304795 %); 19.8% (PRVABC59, Concentration 99.01 uM, Number of replicates 2.0, Standard deviation 1.920430256118165 %); 42.9% (PRVABC59, Concentration 198.0 uM, Number of replicates 2.0, Standard deviation 1.464841031153957 %).
